Screening data as filed in PubChem BioAssay.
A488 autofl: compound autofluorescence in A488 spectral region. compound autofluorescence, A488 spectral region, dye equivalency; Compound Type: qHTS ECL - MLSMR. max dye equivalency, M. 0.1% of 59,000 active
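Intrinsic compound fluorescence is measured in 100 mM Tris buffer at pH 8.0 following 15 min incubation at room temperature. Intensities at 480 nm excitation/540 nm emission are calibrated to an on-plate A488 concentration series, giving dye-equivalent concentrations.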
Rhodamine autofl: compound fluoresces in the rhodamine spectral region | Rhodamine-region fluorescence, 547/598 nm, Tris buffer; hits give high values | max dye-equivalent concentration, M | 0.05% of 59,000 active | AID 594; in the data active = max dye-equivalent concentration above about 11 nM; inconclusive = between about 1.1 nM and that limit
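qHTS spectral profiling of compounds without any target or enzyme present, in pH 8.0 Tris buffer; plates were read after a 15-minute room-temperature incubation using the rhodamine-region filter set.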
A647 fluor: compound autofluorescence in A647 spectral region. Compound fluorescence, A647 channel (570/671 nm), Tris buffer. max dye-equivalent concentration, M. 59,000 tested, under 10 active. AID 592;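 note: values scaled relative to a standard on each plate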
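Compounds pinned into 100 mM Tris pH 8.0, 15 min at room temperature, then read with 570 nm excitation/671 nm emission filters. Fluorescence normalized to an on-plate six-point Alexa 647 standard curve, giving dye-equivalent concentration per compound concentration.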
Texas Red fluor: compounds fluorescent in Texas Red spectral region | 0.06% of 59,000 active | AID 587 | max dye-equivalent concentration, M | Compound fluorescence, Texas Red channel, 547/618 nm; hits give high values; in the data active = max dye-equivalent concentration above about 10 nM; inconclusive = between about 1.1 nM and that limit
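Spectral interference profiling: each compound concentration's relative fluorescence, read with a 547 nm excitation and 618 nm emission filter pair, was normalized to a per-plate Texas Red standard curve.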
Resorufin fluor: compound fluoresces in the resorufin spectral region; Compound fluorescence, resorufin region 547/598 nm, buffer; hits give high values; max dye-equivalent concentration, M; 0.04% of 59,000 active
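Dye-equivalent concentration values derive from comparing each well's 547/598 nm fluorescence against resorufin standards included on every plate. Incubation was 15 min at room temperature in 100 mM Tris, pH 8.0.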
Fluorescein autfl: fluorescein region autofluorescence. Compound autofluorescence, 480/540 nm, fluorescein-equivalent; hits give high values. max fluorescein-equivalent concentration, M. 0.91% of 59,000 active; in the data active = max fluorescein-equivalent concentration above about 10 nM; inconclusive = between about 1.1 nM and that limit
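Library compounds, added at multiple concentrations to pH 8.0 Tris buffer (100 mM), incubate 15 min at room temperature before CCD imaging at 480 nm excitation and 540 nm emission.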
* = called active by the depositor; i = inactive; u = inconclusive. This is a sample that favours compounds with a hit; in the whole collection about 0.96% have one here. Unless noted, the rule behind the calls is not given here.

SMILES | A488 autofl | Rhodamine autofl | A647 fluor | Texas Red fluor | Resorufin fluor | Fluorescein autfl
N#CC1=C(N)SC(N)=C(C#N)C1c1ccoc1 | i | i | 2.19e-08 | i | i | 1.75e-08M*
CCOC(=O)N1CCN(S(=O)(=O)c2ccc3c(c2)SC(C)C(=O)N3)CC1 (centres undefined) | i | i | 2.93e-08 | u | i | u
CN1CCN(C(=O)CSc2nc(-c3cccs3)cc(-c3cccs3)c2C#N)CC1 | i | i | 2.6e-08 | u | i | 2.04e-08M*
N#Cc1ccc(CN2CCC3(CC2)CCN(C(=O)c2cc(C(F)(F)F)cc(C(F)(F)F)c2)CC3)cc1 | i | i | 1e-09 | i | i | i
Cc1cc(N2CCOCC2)n2nc(-c3cccc(F)c3)cc2n1 | i | i | 2.7e-09 | i | i | 1.1e-08M*
c1ccc2c(-c3ccncc3)c[nH]c2c1 | i | i | 1e-09 | i | i | u
CN1CC=C2C(C#N)=C(N)C(C#N)(C#N)C(c3cccc(Cl)c3Cl)C2C1 (centres undefined) | u | i | 1.1e-09 | u | i | 3.9e-08M*
COc1ccccc1/C=c1\sc2nc(-c3ccco3)nn2c1=O | i | i | 6.3e-09 | i | i | i
Fc1ccc(Br)cc1C1C=C(c2ccc(Br)s2)Nc2ncnn21 (centres undefined) | i | i | 3.4e-09 | i | i | u
COc1cccc(C2C=C(c3ccc(Br)s3)Nc3ncnn32)c1OC (centres undefined) | i | i | 1e-09 | i | i | 1.45e-08M*
N#CC(C(=O)OC1CCCCC1)c1nc2ccccc2nc1N1CCCCC1 (centres undefined) | i | i | 3.9e-09 | i | i | 1.26e-08M*
Cc1ccc(S(=O)(=O)N2CCC(C(=O)Nc3nnc(C4CCCC4)s3)CC2)cc1 | i | i | 1.1e-09 | i | i | 1.19e-08M*
COc1ccc(NC(=O)N2CCC3(CC2)CCN(C(=O)c2ccncc2)CC3)cc1 | i | i | 1e-09 | i | i | i
Cc1cc(-c2ccco2)n2c(nc3ccccc32)c1C#N | u | i | 1e-09 | i | i | 5.98e-08M*
CCCCCCNC(=O)C(C#N)c1nc2ccccc2nc1N1CCCC1 (centres undefined) | 4.11e-08M* | i | 1e-09 | i | i | 8.01e-07M*
C=CCn1c(=O)/c(=C/c2ccc(C)o2)s/c1=C(/C#N)C(=O)c1ccccc1 | u | i | 2.15e-08 | i | i | 9.85e-08M*
CCSC1=NC(=O)/C(=C2/C=Cc3ccccc3N2CC)S1 | i | i | 7.5e-09 | i | i | u
O=C(N1CCCC1)n1c(Cc2ccccc2)nc2ccccc21 | i | i | 9.6e-09 | i | i | i
COc1ccc(C2NC(c3ccc(OC)c(OC)c3OC)C(C)C(=O)C2C)c(OC)c1OC (centres undefined) | i | i | 3.26e-08 | i | i | u
Cc1cc(N=Cc2c(O)n(-c3ccc4c(c3)OCO4)c(=O)c3ccccc23)ccn1 | i | i | 2.3e-09 | u | i | u
Cc1ccc(/C=C/C2=Cc3c(sc(NC(=O)CSc4n[nH]c(N)n4)c3C#N)C(C)(C)C2)o1 | u | 2.77e-08M* | 3.88e-08 | 5.86e-08M* | 2.41e-08M* | 1.18e-07M*
C/C(=N\NC(=O)c1ccncc1)c1ccc2ccccc2c1O | u | i | 1.09e-08 | i | i | 3.52e-08M*
CC(=O)C1C(=O)C=C(c2ccco2)CC1c1ccccc1 (centres undefined) | i | i | 1e-09 | i | i | i
CCOC(=O)C1CCN(c2nc3ccccc3nc2C(C#N)C(=O)OC(C)C)CC1 (centres undefined) | i | i | 6.6e-09 | i | i | 1.29e-08M*
COc1ccc(CSc2nnc(C)n2N)cc1 | i | i | 2.46e-08 | i | i | 2.3e-08M*
SMILES | A488 autofl | Rhodamine autofl | A647 fluor | Texas Red fluor | Resorufin fluor | Fluorescein autfl
COc1ccc(C2C3=C(CC(C)(C)CC3=O)Nc3c2c(=O)[nH]c(=O)n3Cc2ccccc2)cc1OC (centres undefined) | i | i | 5.28e-08 | i | i | 1.1e-08M*
CC1(C)S[C@@H]2[C@H](NC(=O)COc3ccccc3)C(=O)N2[C@H]1C(=O)O (tested in a mixture with another compound) | i | i | 2.88e-08 | i | i | 1.92e-08M*
CC(=O)NNC(=O)N1Cc2ccccc2Oc2ccc(Cl)cc21 | i | i | 2.75e-08 | i | i | u
COc1cccc(NS(=O)(=O)c2ccc3c(c2)n(C)c(=O)c(=O)n3C)c1 | i | i | 1e-09 | i | i | i
COc1ccccc1NC(=O)c1cc2ccccc2o/c1=N\O | i | i | 4.41e-08 | i | i | u
N#CC(C(=O)NCCc1ccccc1)c1nc2ccccc2nc1N1CCOCC1 (centres undefined) | i | i | 4.58e-08 | i | i | u
CC1(C)CC(=O)C2=C(C1)N1CCCCC1CC2=O (centres undefined) | i | i | 3.2e-08 | i | i | 1.54e-08M*
COc1ccc(C(=O)N2CCC3(CCN(C(=O)Nc4cccc(C#N)c4)CC3)CC2)cc1 | i | i | 2.9e-09 | i | i | i
CCN(CC)c1nc2ccccc2nc1C(C#N)C(=O)NCCCOC (centres undefined) | i | i | 6.7e-09 | i | i | u
Cc1ccc(CN(C)C(=O)c2ccccc2Oc2ccccc2)o1 | i | i | 8.5e-09 | u | i | i
COc1cccc(Nc2ncc3nc(-c4cccs4)c(=O)n(C[C@H]4CCCO4)c3n2)c1 | u | i | 1e-09 | i | i | 4.22e-08M*
Cc1nc(NCc2ccco2)c2c3c(sc2n1)CCC3 | i | i | 1.44e-08 | i | i | i
CCOC(=O)C1CCCN(c2nc3ccccc3nc2C(C#N)C(=O)OC(C)C)C1 (centres undefined) | 1.35e-08M* | i | 2.52e-08 | i | i | 2.27e-07M*
CC(C)(C)OC(=O)N1CC=C2C(C#N)=C(N)C(C#N)(C#N)C(c3cccs3)C2C1 (centres undefined) | i | i | 4.06e-08 | i | i | 1.83e-08M*
Cc1nn(-c2ccccc2)c(Cl)c1C1C(C#N)=C(N)OC2=C1C(=O)CCC2 (centres undefined) | i | i | 1e-09 | i | i | u
COc1ccc(C(=O)N2CCC3(CC2)CN(c2cccc(-c4ccccc4)c2)C3)cc1 | i | i | 1.4e-09 | i | i | i
CC(=O)N1CCN(c2ccc(N=Cc3c(O)n(Cc4ccccc4)c(=O)[nH]c3=O)cc2)CC1 | i | i | 6.2e-09 | i | i | 1.89e-08M*
Cc1ccc(C2C3CN(C(C)C)CC=C3C(C#N)=C(N)C2(C#N)C#N)cc1 (centres undefined) | u | i | 6.21e-08 | i | i | 9.97e-08M*
Cc1ccc(NC(=O)C2(N(CC(C)C)C(=O)Cn3nnnc3N)CCCCC2)cc1 | i | i | 2.41e-08 | i | i | i
COc1cccc(NS(=O)(=O)c2ccc(S(=O)(=O)N3CCOCC3)cc2)c1 | i | i | 4.6e-09 | i | i | 1.08e-08M*
CCN1CCN(c2nc3ccccc3nc2C(C#N)C(=O)OCc2ccccc2)CC1 (centres undefined) | i | i | 6.6e-09 | i | i | u
CC1(C)NC(=O)N(CCOc2ccc3c(c2)CCC3)C1=O | i | i | 3.31e-08 | i | i | u
CCCOc1ccc(/C=c2\sc3nc(-c4ccco4)nn3c2=O)cc1OCC | u | i | 1.55e-08 | i | i | 3.25e-08M*
CN1CCC(OC(=O)COc2ccc(C(C)(C)C)cc2)CC1 | u | i | 1e-09 | i | i | 2.99e-08M*
CCOC(=O)C(NC(=O)Nc1ncccn1)(Oc1ccccc1)C(F)(F)F (centres undefined) | i | i | 4.08e-08 | i | i | u
COC(=O)c1sc(N)c(C(=O)OC)c1CSc1nc2sc3c(c2c(=O)n1C)CCC3 | i | i | 2.74e-08 | u | i | u
